# Bioassay records: PubChem BioAssay, The Scripps Research Institute Molecular Screening Center
# ssDAF12 agonist – S. stercoralis DAF-12 nuclear receptor activators, primary screen, cell-based, luminescence, HEK293, GRIP1 co-expression, lit1-tk-luc | Nuclear hormone receptor DAF-12 (Strongyloides stercoralis) | HEK293 ssDAF-12/GRIP1 lit1-tk-luc reporter; % of 3 µM dafachronic acid response | activation, % at 6.8 µM | hit rate 1% among 370,000;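 active = activation above the mean over all tested compounds plus 3 SD, cut at about 0.9% in these data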
# DAX1 inh-1 – DAX1 (NR0B1) inhibitors, primary screen, cell-based, HEK293, Gal4-DAX1, luciferase luminescence | Nuclear receptor subfamily 0 group B member 1 (Homo sapiens), P51843 | AID 504766, 2011 | HEK293 Gal4-DAX1 luciferase reporter | hit rate 0.99% among 340,000 | inhibition, % at 6.75 µM;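 active = inhibition above the mean over all tested compounds plus 3 SD, cut at about 4.2% in these data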;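 also: inhibition shows as a rise in luminescence from relieved DAX1 repression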
# hgDAF12 agonist – H. glycines DAF-12 receptor agonists, primary screen, cell-based, luminescence, HEK293, GAL4 fusion, UAS-luciferase. hit rate 1.8% among 370,000. HEK293 GAL4-hgDAF12 UAS-luciferase reporter, agonist luminescence; normalized to butyrate control. activation, % at 6.8 µM. Nuclear hormone receptor DAF-12 (Heterodera glycines), GAL4 fusion;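 active = activation above a cutoff set at the mean of all screened compounds plus 3 SD, cut at about 10% in these data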
# GAA850 FXN act – FXN promoter activators, primary screen, cell-based, luciferase luminescence, HEK293 lucGAA850 | HEK293 lucGAA850 FXN promoter luciferase reporter, 24 h; percent of 10 µM SAHA response | activation, % at 6 µM | hit rate 0.56% among 360,000 | AID 540364, 2011;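 active = activation above the average of all compounds screened plus 3 SD, cutoff fixed separately per campaign, cut at about 7.5% in these data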
# DAX1 inh-2 – DAX1 (NR0B1) inhibitors on StAR promoter, primary screen, cell-based, luminescence, SF-1 (NR5A1), full-length DAX-1; HEK293T StAR-luciferase reporter, SF-1/DAX-1 repression relief; hit rate 1.1% among 370,000; inhibition, % at 6.8 µM;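 active = inhibition above the mean over all tested compounds plus 3 SD, cut at about 3.6% in these data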;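 also: higher inhibition means more luminescence from relief of DAX-1 repression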
# hcDAF-12 act – H. contortus DAF-12 nuclear receptor activators, primary screen, cell-based, luminescence, HEK293, lit1-tk-luc reporter; HEK293 hcDAF-12 lit1-tk-luc reporter; 0% DMSO, 100% Δ7-dafachronic acid; activation, % at 6.8 µM; hit rate 1.4% among 370,000; AID 652067, 2013;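 active = activation above the mean of all tested compounds plus 3 SD, cut at about 5.5% in these data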
# hgDAF12 conf – H. glycines DAF-12 receptor agonists, confirmation, cell-based, luminescence, HEK293, GAL4-LBD fusion | activation, % at 6.8 µM | hit rate 80% among 3,300 | shares compounds with hgDAF12 agonist | HEK293 GAL4-hgDAF12 luciferase reporter, agonist mode; percent of butyrate response;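 active = mean activation over triplicate wells above the hit cutoff derived from the earlier primary screen, cut at about 11% in these data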
# LXRb DAF12 ctr – LXR agonists, Gal4 luciferase reporter, confirmation, counter-screen for hgDAF-12 agonist project, cell-based, luminescence, HEK293, H. glycines campaign | shares compounds with hgDAF12 agonist | 24 h | activation, % at 6.8 µM | 3,300 tested, under 10 active;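 active = mean activation of the triplicate above a set limit carried over from the primary screen, none filed active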
# Target sequence (P55055 whole entry, looked up, the tested form may be a part): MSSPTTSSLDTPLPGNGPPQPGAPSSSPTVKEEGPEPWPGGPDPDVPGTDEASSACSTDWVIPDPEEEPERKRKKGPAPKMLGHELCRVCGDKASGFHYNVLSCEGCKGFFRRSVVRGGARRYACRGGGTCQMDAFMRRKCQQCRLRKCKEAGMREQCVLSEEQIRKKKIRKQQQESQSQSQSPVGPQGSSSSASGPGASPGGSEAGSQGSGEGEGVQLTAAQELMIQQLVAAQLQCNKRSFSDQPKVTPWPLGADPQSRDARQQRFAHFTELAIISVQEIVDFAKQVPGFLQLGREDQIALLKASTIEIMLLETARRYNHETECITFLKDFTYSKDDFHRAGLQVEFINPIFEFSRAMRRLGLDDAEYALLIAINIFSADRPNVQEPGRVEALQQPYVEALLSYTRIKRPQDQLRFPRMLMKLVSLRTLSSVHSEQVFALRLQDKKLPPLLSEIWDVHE
# Numbers stand for hits; - = inactive; . = not tested or not shown. An excerpt weighted towards active compounds, which were near 4.5% of everything screened.
SMILES,ssDAF12 agonist,DAX1 inh-1,hgDAF12 agonist,GAA850 FXN act,DAX1 inh-2,hcDAF-12 act,hgDAF12 conf,LXRb DAF12 ctr
COc1cccc(/C=C/c2ccccn2)c1O,-,-,16,-,-,-,14,-
CCOC(=O)c1csc(NC(=O)C2CCCN(S(=O)(=O)c3ccc(C)cc3)C2)n1 (stereo not given),-,.,-,.,-,-,.,.
CC(C)NC(=O)CNc1ccc(C(F)(F)F)cc1[N+](=O)[O-],-,-,-,-,-,-,.,.
CC(=O)NCCNc1nc2cc(-c3ccc4c(ccn4C)c3)sc2c(=O)n1C,-,.,-,-,-,-,.,.
CCCCSc1ncc(C(=O)OCC)c(N)n1,-,-,15,-,3.7,-,11,-
O=S1(=O)c2ccc(N3CC[C@@H](O)C3)cc2OCCCN1C1CC1,-,.,-,.,-,-,.,.
Cc1nnc(C)n1/N=C/c1cc2ccccc2nc1Cl,-,-,-,-,-,-,.,.
Cc1cc(NS(=O)(=O)c2ccc(NC(=O)/C=C/c3ccccc3)cc2)nc(C)n1,-,-,-,-,-,-,.,.
Cc1nn2c(-c3ccncc3)nnc2c2ccccc12,-,-,-,-,-,-,.,.
COc1ccc(-c2noc(C3CCCN(C(=O)Nc4ccc5c(c4)OCO5)C3)n2)cc1 (stereo not given),-,.,-,.,-,-,.,.
Cc1ccc(N2C(=O)N3[C@H](c4ccc(Br)cc4)[C@@H]4C(=O)N(C(C)(C)C)C(=O)[C@@H]4[C@]3(C)C2=O)cc1,-,-,-,-,-,-,.,.
COc1ccc(/C=N/NC(=O)c2ccc[nH]2)cc1,-,-,13.4,-,-,-,14.9,-
C=CCNC(=O)NC[C@@]1(C(=O)OC)CC(=O)N(C)[C@@H]1c1ccccc1,-,.,-,.,-,-,.,.
COC(=O)c1ccccc1Oc1ccc(NC(=O)c2ccco2)cc1,-,-,13,-,-,-,-,-
Cc1csc(NC(=O)c2ccc3c(c2)OCO3)n1,-,-,17,-,-,-,16,-
C/C(=N\NC(=O)COc1ccccc1[N+](=O)[O-])c1cccs1,-,-,15.1,-,-,-,10.9,-
Cc1ccc(-c2cc(C(=O)N/N=C/c3c[nH]c4ccccc34)[nH]n2)cc1,-,-,14,-,-,-,-,-
CCOc1cc(OCC)cc(C(=O)N2CCC[C@H]2C(=O)N2CCC[C@H]2C(=O)NCc2ccc(F)cc2F)c1,-,.,-,.,-,-,.,.
O=C1C=C(N2CCCCCC2)C(=O)N1c1ccc(Cl)cc1,-,-,14.7,-,-,-,-,-
CN1CCN(c2ccc(-c3cc(NC=O)c4ncc(-c5ccc(F)cc5)n4c3)cc2)CC1,-,.,17,-,-,-,-,-
COc1ccc(OC)c(/C=C2\Oc3cc(OCC(=O)N4CCC[C@H]4C(=O)O)ccc3C2=O)c1,.,-,.,-,.,.,.,.
O=C(Nc1cccc(Cl)c1)c1ccc(OC(=S)N2CCOCC2)cc1,-,-,19,-,-,-,-,-
N/C(=N\OC(=O)/C=C/c1ccccc1)c1ccccc1,-,-,17,-,4.3,-,15,-
Nn1c(SCC(=O)Nc2ccccc2-c2ccccc2)nnc1-c1cc(-c2ccc(F)cc2)n[nH]1,-,.,-,.,-,-,.,.
CCc1nc2c(OCCc3cccc(OC)c3)cccn2c1N(C=O)Cc1ccccc1,-,.,-,-,-,-,.,.
SMILES,ssDAF12 agonist,DAX1 inh-1,hgDAF12 agonist,GAA850 FXN act,DAX1 inh-2,hcDAF-12 act,hgDAF12 conf,LXRb DAF12 ctr
C=CCOC(=O)C1=C(C)NC(SCC(=O)N(CC)CC)=C(C#N)C1c1ccccc1 (stereo not given),-,-,-,-,-,-,.,.
COc1ccc(-c2csc(C)n2)cc1Br,-,-,-,-,-,-,.,.
CC(=O)c1cccc(NC(=O)Nc2ccc3c(c2)CCC3)c1,-,-,-,-,-,-,.,.
CC(=O)c1cccc(NC(=S)NC(=O)c2ccc(C)cc2)c1,-,-,15,-,4.0,-,15,-
COC(=O)[C@]12CCCCC=C1N(Cc1ccc(OC)cc1)C(=O)[C@@H]2CC(=O)NCc1cccs1,-,.,-,.,-,-,.,.
CC1CC1c1ccc(/C=C(\C#N)C(=O)Nc2ccccc2Cl)o1 (stereo not given),-,-,-,-,-,-,.,.
CCn1c(COc2ccccc2)nnc1SCC(=O)Nc1ccc(S(=O)(=O)Nc2cc(C)nc(C)n2)cc1,-,.,-,.,-,-,.,.
CC(C)CNC(=O)OCc1cn(Cc2ccc(C(F)(F)F)cc2)nn1,-,.,-,.,-,-,.,.
COc1ccc(C2NN=C(c3ccc(C)cc3)S2)cc1OC (stereo not given),-,-,17.8,-,-,-,17.9,-
Cc1ccc2c(Cl)c(C(=O)Nc3cccnc3)sc2c1,-,-,20,-,-,-,18,-
NC(=O)c1ccc(NC(=O)COC(=O)c2cc3c(s2)CCC3)cc1,-,-,-,-,-,-,.,.
CCOC(=O)Nc1ccc2c(c1)C(=NO)c1ccccc1-2,-,-,18,-,-,-,13,-
CCCCOc1ccc(C(=O)NCC(=O)N2CCN(C(=O)c3ccco3)CC2)cc1,-,-,-,-,-,-,.,.
Cc1csc(NC(=O)c2ccc(Br)s2)n1,-,-,17,-,-,-,13,-
CC1=C/C(=N\NC(=O)c2cccs2)CC(C)(C)C1,-,-,17,-,-,-,-,-
CC(=O)c1ccc(NC(=O)/C(Cl)=C/c2ccccc2)cc1,-,-,17,-,-,-,12,-
COc1ccc(C(=O)O/N=C(\N)c2ccccc2)cc1OC,-,5.9,17,-,-,-,12,-
CCc1n[nH]c(=S)n1/N=C/c1ccc(N(C)c2ccccc2)cc1,-,-,-,-,-,-,.,.
O=C(Nc1ccc(C(O)(C(F)(F)F)C(F)(F)F)cc1)c1ccc(Cl)cc1,-,.,14,.,.,-,-,-
CCS(=O)(=O)c1ccc2oc(=O)c(/C=C(\O)c3ccc(Cl)cc3)nc2c1,-,-,-,-,-,-,.,.
CCCC(=O)Nc1nc2ccc(OCC)cc2s1,-,-,16.6,-,-,-,14.8,-
O=C(CCc1ccccc1)N[C@H]1/C(=N/O)CCC[C@]12C(=O)N(Cc1ccccc1)c1ccccc12,-,.,-,.,-,-,.,.
CCCCNC(=O)C[C@H]1C[C@@]2(C(=O)OC)C(=C[C@H](C(C)C)O[C@@H]2C2CC2)N(CCC2=CCCCC2)C1=O,-,.,-,.,-,-,.,.
